Measured values: PubChem BioAssay (NCATS)
“And” between values parts separate entries of the source, which are not always exact repeats. Identical values can stand only once. Records with an inconclusive call do not appear. The source made the active and inactive calls. Unless noted, calls follow the shape of the dose curve; as a rule, active = well fitted curve in the direction sought with a large enough effect; inconclusive = small, poorly fitted or top-dose-only effect, or another doubt; inactive = no such curve, though single readings can be large; an effect the other way counts as inactive or inconclusive.

How the values were obtained:
[1] = target: Rap guanine nucleotide exchange factor 4 (Homo sapiens) (UniProt Q8WZA2); assay: Confirmatory qHTS for agonist of cAMP-regulated guanine nucleotide exchange factor 4 (EPAC2) (AID 1645884);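 also: nucleotide exchange releases bodipy-GDP from Rap1 and this lowers its fluorescence; % is scaled to controls: 0 for no effect and ±100 for the full control effect; nearly all actives have a fitted effect of over 65% in size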
[2] = target: DNA repair nuclease/redox regulator APEX1 (Homo sapiens) (UniProt P27695); assay: qHTS Validation Assay for Inhibitors of the Human Apurinic/apyrimidinic Endonuclease 1 (APE1) (AID 1705;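 also: TAMRA fluorescence gain over two minutes as APE1 cuts a quenched THF abasic duplex; series mostly up to about 57 µM; % is scaled to controls: 0 for no effect and ±100 for the full control effect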)
How it was run: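 Read-out: TAMRA fluorescence (525 nm ex, 598 nm em) from cleavage of a quenched THF abasic-site duplex, 50 nM final; activity taken as intensity change between third and first of three reads 60 s apart.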

[3] = Counterscreen for APE1 Inhibitors: Fluorescent Dye Displacement Validation Assay (AID 1707);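 also: plate controls were ThO with dsDNA and no compound for no effect and ThO without dsDNA for full effect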
How it was run: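 Assay buffer: Tris-HCl pH7.5 with 50mM NaCl, 2 mM MgCl2, 0.01% Tween-20. Dye 250 nM, duplex 50 nM final. Readout: decrease in ThO endpoint fluorescence, 480 nm excitation, 540 nm emission.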

[4] = qHTS for differential inhibitors of proliferation of Plasmodium falciparum line W2 (AID 1883); details: Potency: Plasmodium falciparum W2 proliferation inhibition;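 also: parasites grown with compound for 72 h before lysis and staining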; also: potency is read from the fitted curve at half-maximal effect
[5] = qHTS for differential inhibitors of proliferation of Plasmodium falciparum line HB3 (AID 1886); details: Potency: Plasmodium falciparum HB3 proliferation inhibition;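 also: parasites grown with compound for 72 h before SYBR Green readout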; also: potency is read from the fitted curve at half-maximal effect
[6] = target: ATP-dependent DNA helicase Q1 (Homo sapiens) (UniProt P46063); assay: qHTS Validation Assay for Inhibitors of RecQ-Like Dna Helicase 1 (RECQ1) (AID 2353);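 also: plate controls were DMSO vehicle for no effect and enzyme-free control for full effect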
How it was run: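 50 nM RECQ1T1 preincubated 15 min with compound in Tris pH 8.0 buffer with MgCl2, DTT, Tween-20 and 2.5 ug/ml poly(dI-dC); started with 200 nM TAMRA/BHQ-2 forked duplex and 2 mM ATP. Unwinding read as fluorescence (525/598 nm), two reads 2 h apart.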

[7] = target: Transient receptor potential cation channel subfamily V member 1 (Homo sapiens) (UniProt Q8NER1); assay: HTS Assay for Compounds that Act as Enhancers of the Vanilloid Receptor 1 (AID 488979); also: 0% is about no effect
How it was run: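 TRPV1 cells loaded with Fluo-8 calcium dye; compound added and Ca2+ signal (ex 480/em 520 nm) followed 3 min, then capsaicin at EC20 added and read 2 more min to detect enhancement.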

[8] = target: Thyrotropin-releasing hormone receptor (Homo sapiens) (UniProt P34981); assay: qHTS for Small Molecule Agonists and Allosteric Enhancers of Human TRH Receptor: Validation Screen for Agonists (AID 493127;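 active = calcium activation more than 3 SD above the typical response in the agonist read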; also: 0% is about no effect); details: TRH receptor agonist cell assay; at 2 µM; stronger effect = higher value
How it was run: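 TRHR cells loaded with fluo-8 calcium dye; FDSS kinetic fluorescence (Ex 480/Em 530) read at 1 s/cycle after 23 nL compound addition. Agonist-mode calcium response recorded before the 10 nM TRH (EC20) addition.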

[9] = target: Galactokinase (Homo sapiens) (UniProt P51570); assay: qHTS Validation Assay for Inhibitors of Human Galactokinase (GALK) (AID 493189); also: 0% is about no effect
How it was run: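 Luminescence from leftover ATP (Kinase-Glo Plus, 10 min) served as read-out after a 1 h room-temperature reaction of 5 nM GALK, 100 uM galactose and 35 uM ATP at pH8.0.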

[10] = target: Voltage-gated inwardly rectifying potassium channel KCNH2 (Homo sapiens) (UniProt Q12809); assay: qHTS Assay for Small Molecule Inhibitors of the Human hERG Channel Activity (AID 588834);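 also: lower thallium flux fluorescence means stronger hERG block; nearly all actives have a fitted effect of over 50% in size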; also: potency is read from the fitted curve at half-maximal effect
How it was run: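 Concentration-response qHTS measuring drop in thallium-sensitive dye signal. U2OS cells carrying BacMam hERG; compound exposure ~10 min, then stimulation buffer and 2 min read at 1 sec intervals.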

[11] = qHTS for differential inhibitors of proliferation of Plasmodium falciparum line 3D7 (AID 1876); also: potency is read from the fitted curve at half-maximal effect
[12] = qHTS for differential inhibitors of proliferation of Plasmodium falciparum line Dd2 (AID 1882); details: Potency: Plasmodium falciparum Dd2 proliferation inhibition; also: nearly all actives have a fitted effect of over 65% in size; also: potency is read from the fitted curve at half-maximal effect
How it was run: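 Dd2-infected erythrocytes (0.3% parasitemia, 2.5% hematocrit final) incubated with compound 72 h at 37 C, 5% CO2; lysed with saponin/Triton buffer containing SYBR Green I, incubated overnight in the dark, then read by fluorescence (485/535 nm). Normalized to 0.29 uM artemisinin and DMSO.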

[13] = target: M-phase phosphoprotein 8 (Homo sapiens) (UniProt Q99549); assay: qHTS Validation Assay for Inhibitors for MPP8 Chromodomain Interactions with Methylated Histone Tails (AID 488949); also: nearly all actives have a fitted effect of over 55% in size; also: potency is read from the fitted curve at half-maximal effect
How it was run: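 AlphaScreen read-out: streptavidin donor and nickel chelate acceptor beads (final 10 ug/mL), 30 min in the dark at RT. Complex of 50 nM MPP8 and 50 nM b-H3(1-18)K9me3 peptide had been exposed to compounds for 30 min beforehand.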

[14] = target: Rap guanine nucleotide exchange factor 4 (Homo sapiens) (UniProt Q8WZA2); assay: Confirmatory qHTS for antagonist of cAMP-regulated guanine nucleotide exchange factor 4 (EPAC2) (AID 1645885); also: potency is read from the fitted curve at half-maximal effect; nearly all actives have a fitted effect of over 25% in size
[15] = target: Cytochrome P450 2C9 (Homo sapiens) (UniProt P11712); assay: qHTS Assay for Inhibitors and Substrates of Cytochrome P450 2C9 (AID 883); also: nearly all actives have a fitted effect of over 60% in size; also: potency is read from the fitted curve at half-maximal effect
How it was run: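 Human CYP2C9 (10nM) with Luciferin-H at 100uM (its KM) in 25mM KPO4; compound preincubated 10 min at 37C, then NADPH regeneration for 60 min at 37C. Luciferin read by luminescence after detection reagent; normalized to 57uM sulphaphenazole as full inhibition.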

[16] = target: Cytochrome P450 2D6 (Homo sapiens) (UniProt P10635); assay: qHTS Assay for Inhibitors and Substrates of Cytochrome P450 2D6 (AID 891); also: nearly all actives have a fitted effect of over 60% in size; also: potency is read from the fitted curve at half-maximal effect
How it was run: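 Human CYP2D6 (5 nM) with 30 uM Luciferin-ME EGE (at Km) in 100 mM KPO4, compound preincubated 10 min, then NADPH regeneration system for 60 min at room temperature. Luciferin read by luminescence; normalized to 1.43 uM quinidine.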

[17] = target: Cytochrome P450 2C19 (Homo sapiens) (UniProt P33261); assay: qHTS Assay for Inhibitors and Substrates of Cytochrome P450 2C19 (AID 899); also: nearly all actives have a fitted effect of over 60% in size; also: potency is read from the fitted curve at half-maximal effect
How it was run: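 5 nM human CYP2C19 with 10uM Luciferin-H EGE (at KM) in 50mM KPO4, compound preincubated 10 min at 37C, then NADPH regeneration for 60 min at 37C. Luciferin read by luminescence after detection reagent; normalized to 57uM ketoconazole as full inhibition.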

[18] = target: DNA dC->dU-editing enzyme APOBEC-3G (Homo sapiens) (UniProt Q9HC16); assay: qHTS for inhibitors of Vif-A3G interactions: Validation (AID 588379); also: 0% is about no effect
How it was run: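 HeLa cells stably expressing Vif and A3G-eYFP, 700 cells/well, incubated overnight at 37 deg C, then exposed to compound overnight at 37 deg C. Inhibition of Vif-mediated degradation read as increased yellow fluorescence (Ex 488/Em 500-530) by laser-scanning cytometry.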

[19] = qHTS Assay for Identification of Small Molecule Agonists for Hypoxia Response Element Signaling Pathway (AID 914; active = well fitted activation curve with a large enough effect in the signal ratio, with a control signal flat, not every such curve was filed as active; the % refers to the signal ratio; also: potency is read from the fitted curve at half-maximal effect); details: ME-180 (cervical carcinoma) HRE-bla reporter, beta-lactamase ratio, CoCl2, 17 h; activation: stronger effect = higher value
How it was run: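 HRE-bla ME-180 assay for agonist-like enhancement of an EC50 CoCl2 stimulus: 17 h at 37 degrees Celsius, CCF4 for 2.5 h, ratiometric 460/530 nm signal converted to %Activity and fitted to AC50.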

Sequence of Transient receptor potential cation channel subfamily V member 1 (Homo sapiens) (Q8NER1 whole entry, looked up): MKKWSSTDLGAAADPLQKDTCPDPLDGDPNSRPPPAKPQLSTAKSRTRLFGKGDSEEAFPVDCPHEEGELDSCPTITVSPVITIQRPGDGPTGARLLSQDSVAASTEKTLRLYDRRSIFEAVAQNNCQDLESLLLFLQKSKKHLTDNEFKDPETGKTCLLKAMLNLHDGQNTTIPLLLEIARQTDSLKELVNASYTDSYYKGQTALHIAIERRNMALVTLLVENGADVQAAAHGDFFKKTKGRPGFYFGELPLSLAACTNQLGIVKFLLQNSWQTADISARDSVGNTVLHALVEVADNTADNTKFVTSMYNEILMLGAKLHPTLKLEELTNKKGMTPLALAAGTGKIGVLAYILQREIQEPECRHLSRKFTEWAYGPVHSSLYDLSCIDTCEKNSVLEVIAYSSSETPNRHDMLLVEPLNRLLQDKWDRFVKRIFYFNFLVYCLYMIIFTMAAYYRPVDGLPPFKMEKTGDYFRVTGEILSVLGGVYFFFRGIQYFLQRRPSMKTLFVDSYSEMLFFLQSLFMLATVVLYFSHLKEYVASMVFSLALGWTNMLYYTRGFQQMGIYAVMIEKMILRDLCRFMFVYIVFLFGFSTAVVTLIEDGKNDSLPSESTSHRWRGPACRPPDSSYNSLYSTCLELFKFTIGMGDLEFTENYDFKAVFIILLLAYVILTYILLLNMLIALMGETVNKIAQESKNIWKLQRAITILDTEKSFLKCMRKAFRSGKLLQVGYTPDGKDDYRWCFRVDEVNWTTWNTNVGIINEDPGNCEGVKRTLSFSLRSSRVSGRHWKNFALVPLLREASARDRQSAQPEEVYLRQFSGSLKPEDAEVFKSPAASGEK
Sequence of Cytochrome P450 2C19 (Homo sapiens) (P33261 whole entry, looked up): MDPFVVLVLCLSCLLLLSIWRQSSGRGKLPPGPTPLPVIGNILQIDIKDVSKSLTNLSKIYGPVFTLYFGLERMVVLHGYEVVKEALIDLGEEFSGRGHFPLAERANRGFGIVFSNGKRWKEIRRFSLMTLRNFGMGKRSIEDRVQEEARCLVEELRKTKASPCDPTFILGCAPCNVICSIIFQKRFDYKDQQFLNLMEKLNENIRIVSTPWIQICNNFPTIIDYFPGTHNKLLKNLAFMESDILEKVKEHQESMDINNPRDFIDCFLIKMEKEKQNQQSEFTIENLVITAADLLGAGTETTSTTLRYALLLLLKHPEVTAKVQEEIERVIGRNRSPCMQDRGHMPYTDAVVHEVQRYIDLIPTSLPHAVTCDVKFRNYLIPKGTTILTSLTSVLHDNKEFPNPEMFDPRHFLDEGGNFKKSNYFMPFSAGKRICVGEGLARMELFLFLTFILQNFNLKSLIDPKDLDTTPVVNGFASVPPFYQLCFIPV
Sequence of Thyrotropin-releasing hormone receptor (Homo sapiens) (P34981 whole entry, looked up): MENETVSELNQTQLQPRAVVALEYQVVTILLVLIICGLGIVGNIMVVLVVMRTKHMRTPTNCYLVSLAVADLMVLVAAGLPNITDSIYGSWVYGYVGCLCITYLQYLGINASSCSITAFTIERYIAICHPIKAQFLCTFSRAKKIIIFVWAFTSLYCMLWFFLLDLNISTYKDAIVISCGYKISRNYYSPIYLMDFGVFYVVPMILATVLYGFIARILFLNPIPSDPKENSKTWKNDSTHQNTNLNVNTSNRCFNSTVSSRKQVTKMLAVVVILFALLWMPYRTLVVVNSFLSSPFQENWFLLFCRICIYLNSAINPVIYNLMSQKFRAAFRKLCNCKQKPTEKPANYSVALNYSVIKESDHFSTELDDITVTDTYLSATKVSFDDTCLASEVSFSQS
Sequence of ATP-dependent DNA helicase Q1 (Homo sapiens) (P46063 whole entry, looked up): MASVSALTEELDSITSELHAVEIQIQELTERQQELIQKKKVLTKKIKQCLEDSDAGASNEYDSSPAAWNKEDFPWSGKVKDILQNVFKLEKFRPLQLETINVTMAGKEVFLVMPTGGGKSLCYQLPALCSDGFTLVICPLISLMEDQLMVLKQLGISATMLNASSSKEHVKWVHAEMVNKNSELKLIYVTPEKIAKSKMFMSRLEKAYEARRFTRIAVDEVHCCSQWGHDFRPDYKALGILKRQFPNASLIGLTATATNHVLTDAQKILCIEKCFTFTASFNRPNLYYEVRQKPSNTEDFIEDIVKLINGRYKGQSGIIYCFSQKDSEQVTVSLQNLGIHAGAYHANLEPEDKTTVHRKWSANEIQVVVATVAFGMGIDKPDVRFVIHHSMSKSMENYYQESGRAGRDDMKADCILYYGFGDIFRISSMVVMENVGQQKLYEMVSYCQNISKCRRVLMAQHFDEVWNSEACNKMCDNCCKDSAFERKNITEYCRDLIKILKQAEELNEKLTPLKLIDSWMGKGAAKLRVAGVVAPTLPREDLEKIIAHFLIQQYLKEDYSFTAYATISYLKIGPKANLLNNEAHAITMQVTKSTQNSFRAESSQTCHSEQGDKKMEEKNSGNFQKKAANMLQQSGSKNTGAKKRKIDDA
Sequence of M-phase phosphoprotein 8 (Homo sapiens) (Q99549 whole entry, looked up): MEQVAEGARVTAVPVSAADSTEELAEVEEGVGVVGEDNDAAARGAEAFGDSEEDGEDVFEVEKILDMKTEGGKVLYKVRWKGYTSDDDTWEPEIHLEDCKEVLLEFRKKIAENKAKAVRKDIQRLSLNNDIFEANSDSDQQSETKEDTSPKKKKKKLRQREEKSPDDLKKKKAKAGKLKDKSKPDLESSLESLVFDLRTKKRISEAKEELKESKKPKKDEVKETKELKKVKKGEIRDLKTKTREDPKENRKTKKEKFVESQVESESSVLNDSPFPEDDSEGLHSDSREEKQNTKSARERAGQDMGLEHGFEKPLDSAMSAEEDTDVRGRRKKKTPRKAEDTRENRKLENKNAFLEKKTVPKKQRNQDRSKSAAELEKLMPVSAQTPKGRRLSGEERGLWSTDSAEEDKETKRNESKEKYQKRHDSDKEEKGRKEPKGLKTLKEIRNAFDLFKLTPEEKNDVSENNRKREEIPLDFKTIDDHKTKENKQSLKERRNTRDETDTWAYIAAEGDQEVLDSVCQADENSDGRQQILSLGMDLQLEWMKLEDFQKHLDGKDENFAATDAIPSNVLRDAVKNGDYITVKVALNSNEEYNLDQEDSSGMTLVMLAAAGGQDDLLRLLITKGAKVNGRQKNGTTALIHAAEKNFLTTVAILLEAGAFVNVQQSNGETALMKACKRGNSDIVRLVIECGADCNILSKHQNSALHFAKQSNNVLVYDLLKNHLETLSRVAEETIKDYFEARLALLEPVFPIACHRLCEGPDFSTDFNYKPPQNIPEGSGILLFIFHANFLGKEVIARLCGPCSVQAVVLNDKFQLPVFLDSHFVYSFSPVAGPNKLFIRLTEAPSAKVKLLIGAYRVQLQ
Sequence of Rap guanine nucleotide exchange factor 4 (Homo sapiens) (Q8WZA2 whole entry, looked up): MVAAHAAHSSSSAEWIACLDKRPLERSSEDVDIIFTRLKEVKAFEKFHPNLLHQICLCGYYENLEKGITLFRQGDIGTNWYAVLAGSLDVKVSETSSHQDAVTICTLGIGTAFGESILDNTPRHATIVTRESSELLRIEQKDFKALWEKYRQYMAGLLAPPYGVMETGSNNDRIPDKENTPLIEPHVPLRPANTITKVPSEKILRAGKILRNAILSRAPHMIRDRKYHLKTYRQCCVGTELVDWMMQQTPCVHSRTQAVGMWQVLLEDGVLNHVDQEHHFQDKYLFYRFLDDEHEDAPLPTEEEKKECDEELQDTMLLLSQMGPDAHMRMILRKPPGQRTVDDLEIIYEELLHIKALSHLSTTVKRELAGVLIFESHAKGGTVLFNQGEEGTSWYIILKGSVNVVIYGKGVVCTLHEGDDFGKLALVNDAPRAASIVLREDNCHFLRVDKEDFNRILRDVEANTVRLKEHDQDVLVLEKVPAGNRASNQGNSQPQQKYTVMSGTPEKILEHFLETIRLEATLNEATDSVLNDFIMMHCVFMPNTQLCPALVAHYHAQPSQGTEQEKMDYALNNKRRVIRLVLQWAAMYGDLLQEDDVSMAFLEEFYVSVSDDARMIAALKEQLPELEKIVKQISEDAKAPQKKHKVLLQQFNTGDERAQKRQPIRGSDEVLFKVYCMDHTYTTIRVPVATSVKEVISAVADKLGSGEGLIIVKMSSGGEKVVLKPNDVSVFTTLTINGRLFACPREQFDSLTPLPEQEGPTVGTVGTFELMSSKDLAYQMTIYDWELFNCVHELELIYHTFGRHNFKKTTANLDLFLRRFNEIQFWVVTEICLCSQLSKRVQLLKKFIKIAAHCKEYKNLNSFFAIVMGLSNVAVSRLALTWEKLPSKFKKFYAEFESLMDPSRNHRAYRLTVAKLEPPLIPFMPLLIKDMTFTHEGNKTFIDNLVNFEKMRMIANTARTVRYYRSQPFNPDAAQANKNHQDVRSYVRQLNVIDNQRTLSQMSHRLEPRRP
Sequence of DNA repair nuclease/redox regulator APEX1 (Homo sapiens) (P27695 whole entry, looked up): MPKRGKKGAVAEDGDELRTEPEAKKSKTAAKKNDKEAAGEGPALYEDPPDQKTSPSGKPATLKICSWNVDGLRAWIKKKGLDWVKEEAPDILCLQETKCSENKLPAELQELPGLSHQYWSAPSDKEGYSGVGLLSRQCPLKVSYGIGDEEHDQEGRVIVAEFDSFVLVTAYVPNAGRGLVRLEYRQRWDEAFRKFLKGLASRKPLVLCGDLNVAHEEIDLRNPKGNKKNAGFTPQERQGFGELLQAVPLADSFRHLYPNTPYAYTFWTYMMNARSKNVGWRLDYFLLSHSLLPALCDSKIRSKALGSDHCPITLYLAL
Sequence of Galactokinase (Homo sapiens) (P51570 whole entry, looked up): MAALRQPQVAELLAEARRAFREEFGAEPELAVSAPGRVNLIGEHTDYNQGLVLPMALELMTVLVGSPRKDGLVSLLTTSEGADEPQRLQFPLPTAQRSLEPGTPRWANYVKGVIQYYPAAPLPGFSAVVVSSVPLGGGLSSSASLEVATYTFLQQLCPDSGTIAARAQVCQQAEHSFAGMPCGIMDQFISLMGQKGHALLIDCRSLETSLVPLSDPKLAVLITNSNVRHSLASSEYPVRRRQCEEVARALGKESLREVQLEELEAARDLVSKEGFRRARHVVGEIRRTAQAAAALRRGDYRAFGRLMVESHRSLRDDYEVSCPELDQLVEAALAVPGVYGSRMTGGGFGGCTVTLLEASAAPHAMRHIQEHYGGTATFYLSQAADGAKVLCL

COc1ccccc1CNc1ncncc1-c1ccccc1OC
inactive: Potency [1]

Cc1cccc2c3c(ccc12)C1=C(C(=O)C3=O)C(C)CO1 (configuration not stated)
inactive: Potency [1]

Nc1ncnc2c1nc(Br)n2C1O[C@H]2COP(=O)(O)O[C@@H]2C1O (some centres not stated)
inactive: outcome [2] | outcome [3] | outcome [6] | outcome [7] | activation [8] 0.688% | outcome [9] | Potency [10]
active: Potency [4] 5.62 µM | Potency [5] 6.31 µM

C[C@@H](Oc1ccc(Oc2cnc3ccc(Cl)cc3n2)cc1)C(=O)O
inactive: outcome [3] | Potency [11] | Potency [12] | Potency [4] | Potency [5] | outcome [6] | Potency [13] | outcome [7] | activation [8] -0.0625% | outcome [9] | Potency [10]

C=CC(C1=CC(=O)C(OC)=CC1=O)c1ccccc1 (configuration not stated)
active: Potency [14] 31.2 µM
inactive: Potency [1]

COc1cc2c3cc1Oc1c(OC)c(OC)cc4c1[C@@H](Cc1ccc(O)c(c1)Oc1ccc(cc1)C[C@@H]3N(C)CC2)N(C)CC4
inactive: Potency [15] | Potency [16] | Potency [17] | outcome [18]

CNC(=O)[C@H]1O[C@@H](n2cnc3c(N)ncnc32)[C@H](O)[C@H]1O
inactive: outcome [2] | outcome [3] | Potency [11] | Potency [12] | Potency [4] | Potency [5] | outcome [6] | Potency [13] | outcome [7] | activation [8] -0.0625% | outcome [9] | Potency [10]

COC(=O)CC1C2(C)CC34OC5(C)O[C@@]6(C7/C(=C(/OC)C(C)C)C(=O)OC(c8ccoc8)[C@@]7(C)C(OC(=O)C(C)C)C(OC)[C@]6(O5)[C@@]13C)C(OC)[C@]4(OC)C2OC(C)=O (some centres not stated)
inactive: Potency [1]

COc1cc(C)c(C(=O)Oc2cc(C)c(C(=O)O)c(O)c2C)c(OC)c1C
active: Potency [14] 49.4 µM
inactive: Potency [1]

CCCC1O[C@@H]2C[C@H]3[C@@H]4CCC5=CC(=O)C=C[C@]5(C)C4[C@@H](O)C[C@]3(C)[C@]2(C(=O)CO)O1 (some centres not stated)
inactive: outcome [2] | outcome [3] | outcome [6] | Potency [13] | outcome [7] | activation [8] 2.06% | outcome [9] | Potency [10]
active: Potency [11] 2.51 µM | Potency [12] 5.01 µM | Potency [4] 2.51 µM | Potency [5] 5.01 µM

O=C1C=CC2=C3c4cc(O)c(O)cc4CC3(O)COC2=C1O (configuration not stated)
inactive: outcome [18] | Potency [1]

COc1ccc2c(c1OC)C(=O)OC2C1c2c(cc3c(c2OC)OCO3)CCN1C (configuration not stated)
active: Potency [11] 12.6 µM | Potency [4] 14.1 µM
inactive: outcome [2] | outcome [3] | Potency [12] | outcome [6] | Potency [13] | outcome [7] | activation [8] -4.69% | outcome [9] | Potency [10]

COC(=O)c1c(C)c2c(c(C)c1O)OC(=O)c1c(C)c(Cl)c(O)c(Cl)c1O2
inactive: Potency [1]
active: Potency [14] 2.48 µM and 2.21 µM

NC(=NCc1ccc(Cl)c(Cl)c1)NC(=O)c1nc(Cl)c(N)nc1N
active: Potency [11] 0.282 µM | Potency [12] 1.58 µM | Potency [4] 1 µM | Potency [5] 0.501 µM | Potency [13] 50.1 µM | Potency [10] 2 µM
inactive: outcome [2] | outcome [3] | outcome [6] | activation [8] 4.94% | outcome [9]

CN(C)CCCO[C@H]1C([C@H](O)CO)O[C@@H]2OC(C)(C)O[C@@H]21 (some centres not stated)
inactive: outcome [2] | outcome [3] | Potency [11] | Potency [12] | Potency [4] | Potency [5] | outcome [6] | Potency [13] | outcome [7] | activation [8] 0.75% | outcome [9] | Potency [10]

CC(=O)OC1c2c(ccc3ccc(=O)oc23)OC(C)(C)C1OC(=O)CC(C)C (configuration not stated)
active: Potency [14] 44.1 µM
inactive: Potency [1]

CCC(=O)OC1CCC2C3CCc4cc(O)ccc4C3CC[C@]12C (some centres not stated)
inactive: Potency [1]
active: Potency [14] 49.4 µM

Nc1c2ccccc2nc2ccccc12 (tested in a mixture with another compound)
inactive: Potency [1]

COC(=O)[C@@H]1C2CC3c4[nH]c5cc(OC)ccc5c4CCN3CC2C[C@H](OC(=O)c2cc(OC)c(OC)c(OC)c2)C1OC (some centres not stated)
inactive: Potency [1]

COc1cccc(-c2ccc3ncnc(NCCc4c[nH]c5ccc(OC)cc45)c3c2)c1
active: Potency [15] 0.398 µM | Potency [16] 2.51 µM | Potency [17] 3.16 µM

CN1CCN(c2ncncc2-c2ccoc2)CC1
inactive: Potency [17]

FC(F)(F)c1ccccc1-c1cncnc1NCCN1CCOCC1
active: Potency [19] 2.51 µM

COc1cccc(Cn2c(=O)c(-c3cc(F)cc(F)c3)nc3cnc(N4CCNCC4)nc32)c1
active: Potency [15] 7.94 µM

COc1ccccc1-c1ccc2ncnc(NCc3ccccc3)c2c1
active: Potency [15] 0.501 µM | Potency [17] 3.98 µM
